# Assay results as given in PubChem BioAssay (EPA / NIEHS).
# The source made the active and inactive calls. Rule for the calls: active = hit-call score of the fitted dose curve at least 0.9, where 1 is the maximum; inactive = score below 0.9.
# Assays:
# Conditions in all cases: primary human HUVEC with PBMC; actives raise or lower the signal
# [1] = read-out: Monocyte Chemoattractant Protein-1 (MCP1), CCL2 (gene 6347); experiment: BSK_LPS_MCP1: BioMAP Diversity Plus: LPS Assay for Monocyte Chemoattractant Protein-1 (MCP1) Biomarker Activity (AID 2283081);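 for AC50: co-culture stimulated with LPS; secreted MCP-1 protein quantified by ELISA in culture supernatant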
# Outline: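 Secreted MCP-1 read by ELISA at 24 h post-dosing in an LPS-activated co-culture of endothelial cells with peripheral blood mononuclear cells. Fits run in both directions, DMSO as baseline; parallel SRB staining tracks overt cytotoxicity.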
# [2] = BSK_LPS_PGE2: BioMAP Diversity Plus: LPS Assay for Prostaglandin E2 (PGE2) Biomarker Activity (AID 2283082);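 for AC50: secreted prostaglandin E2 measured by ELISA in LPS-stimulated co-culture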
# Outline: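 Primary human endothelial cells and blood mononuclear cells, co-cultured with LPS, receive test chemical; PGE2 ELISA follows at 24 h, with SRB-stained parallel cultures flagging cytotoxicity.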
# [3] = read-out: Macrophage colony-stimulating factor (MCSF), CSF1 (gene 1435); experiment: BSK_LPS_MCSF: BioMAP Diversity Plus: LPS Assay for Macrophage colony-stimulating factor (MCSF) Biomarker Activity (AID 2283083)
# Outline: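 Bidirectional fitting against DMSO was applied to M-CSF levels read by ELISA at 24 h post-dose. The system pairs human umbilical vein endothelium with peripheral blood mononuclear cells; parallel SRB staining tracked cytotoxicity.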
# [4] = read-out: Tissue Factor, F3 (gene 2152); experiment: BSK_LPS_TissueFactor: BioMAP Diversity Plus: LPS Assay for Tissue Factor Biomarker Activity (AID 2283084)
# Outline: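 Compound was added to an endothelial cell/PBMC co-culture, and after 24 h tissue factor (CD142) was read by ELISA. Gain or loss of signal was fitted against a DMSO baseline, and parallel SRB staining (560 nm) tracked overt cytotoxicity.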
# [5] = read-out: Vascular cell adhesion molecule 1 (VCAM1), VCAM1 (gene 7412); experiment: BSK_LPS_VCAM1: BioMAP Diversity Plus: LPS Assay for Vascular cell adhesion molecule 1 (VCAM1) Biomarker Activity (AID 2283086)
# Outline: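 Measured by ELISA: VCAM-1 in LPS-activated HUVEC/PBMC co-cultures 24 h after treatment. Values reflect bidirectional fitting with DMSO as baseline.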
# [6] = read-out: CD38, CD38 (gene 952); experiment: BSK_SAg_CD38: BioMAP Diversity Plus: SAg Assay for CD38 Biomarker Activity (AID 2283087)
# Outline: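 Measures CD38 on a human endothelial/PBMC co-culture driven by SEB and TSST-1, 24 h after compound exposure, using ELISA with fluorescence detection; DMSO defines baseline for bidirectional curve fitting.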
# [7] = read-out: CD40, CD40 (gene 958); experiment: BSK_SAg_CD40: BioMAP Diversity Plus: SAg Assay for CD40 Biomarker Activity (AID 2283088)
# Outline: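 CD40 is measured by fluorescence ELISA in an endothelial/PBMC primary human co-culture at 24 h post-dose. Fitting is bidirectional, DMSO baseline. Parallel SRB staining (560 nm) flags cytotoxicity.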
# [8] = read-out: CD69, CD69 (gene 969); experiment: BSK_SAg_CD69: BioMAP Diversity Plus: SAg Assay for CD69 Biomarker Activity (AID 2283089);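 for AC50: cell surface CD69 protein quantified by ELISA with fluorescence detection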
# Outline: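 HUVEC co-cultured with PBMC were dosed with chemical, and CD69 was measured by ELISA with fluorescence read-out 24 h later. Bidirectional curve fitting used DMSO as negative control and activity baseline.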
# [9] = read-out: Monocyte Chemoattractant Protein-1 (MCP1), CCL2 (gene 6347); experiment: BSK_SAg_MCP1: BioMAP Diversity Plus: SAg Assay for Monocyte Chemoattractant Protein-1 (MCP1) Biomarker Activity (AID 2283090)
# Outline: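 Values derive from bidirectional fitting of ELISA-measured MCP1 against DMSO controls. Readings were taken 24 h after dosing human vascular endothelial cells co-cultured with peripheral blood mononuclear cells under superantigen stimulation.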
compound,measurement,setting,value
CCc1ccc(C(=O)NN(C(=O)c2cc(C)cc(C)c2)C(C)(C)C)cc1,outcome,[1],inactive
same,AC50,[2],20 µM (active)
same,outcome,[3],inactive
same,outcome,[4],inactive
same,outcome,[5],inactive
same,AC50,[6],30.6 µM (active)
same,outcome,[7],inactive
same,AC50,[8],13.5 µM (active)
same,outcome,[9],inactive
Oc1ccc(Cl)cc1Cc1ccccc1,AC50,[1],32.5 µM (active) [middle of 7 runs]
same,AC50,[3],29.6 µM (active) [middle of 7 runs]
same,AC50,[4],33.6 µM (active) [middle of 7 runs]
same,AC50,[5],32.5 µM (active) [middle of 6 runs]
same,AC50,[6],33.6 µM (active) [middle of 6 runs]
same,AC50,[7],29.4 µM (active) [middle of 6 runs]
same,AC50,[8],32.7 µM (active) [middle of 7 runs]
same,AC50,[9],34.9 µM (active) [middle of 7 runs]
CC(C)(C)C(O)/C(=C\c1ccc(Cl)cc1Cl)n1cncn1 (stereo unspecified),AC50,[1],30.5 µM (active)
same,AC50,[2],0.994 µM (active)
same,AC50,[3],20.6 µM (active)
same,outcome,[4],inactive
same,AC50,[5],27.6 µM (active)
same,AC50,[6],27.5 µM (active)
same,AC50,[7],25.6 µM (active)
same,AC50,[8],15.8 µM (active)
same,AC50,[9],31.8 µM (active)
OCCOc1ccccc1,outcome,[1],inactive
same,outcome,[2],inactive
same,outcome,[3],inactive
same,outcome,[4],inactive
same,outcome,[5],inactive
same,outcome,[6],inactive
same,outcome,[7],inactive
same,outcome,[8],inactive
same,outcome,[9],inactive
Clc1ccccc1-c1nnc(-c2ccccc2Cl)nn1,outcome,[1],inactive
same,outcome,[2],inactive
same,outcome,[3],inactive
same,outcome,[4],inactive
same,outcome,[5],inactive
same,outcome,[6],inactive
same,outcome,[7],inactive
same,outcome,[8],inactive
same,outcome,[9],inactive
COP(=S)(OC)Oc1ccc([N+](=O)[O-])cc1,outcome,[1],inactive
same,AC50,[2],14.6 µM (active)
same,AC50,[3],15.4 µM (active)
same,outcome,[4],inactive
same,outcome,[5],inactive
same,AC50,[6],20 µM (active)
same,AC50,[7],13.8 µM (active)
same,AC50,[8],15.5 µM (active)
same,AC50,[9],14.5 µM (active)
Cc1[nH]c(=O)n(C(C)(C)C)c(=O)c1Cl,outcome,[1],inactive
same,outcome,[2],inactive
same,outcome,[3],inactive
same,outcome,[4],inactive
same,outcome,[5],inactive
same,outcome,[6],inactive
same,outcome,[7],inactive
same,AC50,[8],3.68 µM (active)
same,AC50,[9],5.42 µM (active)
CCCN(CCOc1c(Cl)cc(Cl)cc1Cl)C(=O)n1ccnc1,outcome,[1],inactive
same,AC50,[2],0.42 µM (active)
same,AC50,[3],20 µM (active)
same,outcome,[4],inactive
same,outcome,[5],inactive
same,AC50,[6],30.7 µM (active)
same,AC50,[7],27.8 µM (active)
same,AC50,[8],14.9 µM (active)
same,AC50,[9],29.6 µM (active)
COP(=S)(OC)Oc1ccc(SC)c(C)c1,outcome,[1],inactive
same,AC50,[2],30.1 µM (active)
same,AC50,[3],15.9 µM (active)
same,outcome,[4],inactive
same,outcome,[5],inactive
same,outcome,[6],inactive
same,outcome,[7],inactive
same,outcome,[8],inactive
same,outcome,[9],inactive
CNC(=O)Oc1cccc(N=CN(C)C)c1,outcome,[1],inactive
same,outcome,[2],inactive
same,outcome,[3],inactive
same,AC50,[4],26.5 µM (active)
same,AC50,[5],17.4 µM (active)
same,AC50,[6],33 µM (active)
same,AC50,[7],34.6 µM (active)
same,outcome,[8],inactive
same,outcome,[9],inactive
C[C@H]1[C@H](c2ccc(Cl)cc2)SC(=O)N1C(=O)NC1CCCCC1,AC50,[1],20.1 µM (active)
same,outcome,[2],inactive
same,AC50,[3],14.6 µM (active)
same,outcome,[4],inactive
same,AC50,[5],12.5 µM (active)
same,AC50,[6],16 µM (active)
same,AC50,[7],15.4 µM (active)
same,AC50,[8],13.5 µM (active)
same,AC50,[9],27 µM (active)
CC[C@H](C)[C@H]1O[C@]2(C=C[C@@H]1C)C[C@@H]1C[C@@H](C/C=C(\C)[C@@H](O[C@H]3C[C@H](OC)[C@@H](O[C@H]4C[C@H](OC)[C@@H](O)[C@H](C)O4)[C@H](C)O3)[C@@H](C)/C=C/C=C3\CO[C@@H]4[C@H](O)C(C)=C[C@@H](C(=O)O1)[C@]34O)O2 (tested in a mixture with another compound),AC50,[1],8.83 µM (active)
same,outcome,[2],inactive
same,AC50,[3],9.77 µM (active)
same,outcome,[4],inactive
same,AC50,[5],6.17 µM (active)
same,AC50,[6],7.86 µM (active)
same,AC50,[7],5.74 µM (active)
same,AC50,[8],7.28 µM (active)
same,AC50,[9],5.58 µM (active)
COC(=O)c1ccccc1S(=O)(=O)NC(=O)Nc1nc(C)nc(OC)n1,outcome,[1],inactive
same,outcome,[2],inactive
same,outcome,[3],inactive
same,outcome,[4],inactive
same,outcome,[5],inactive
same,outcome,[6],inactive
same,outcome,[7],inactive
same,outcome,[8],inactive
same,outcome,[9],inactive
[2H]C1([2H])[n+]2ccccc2-c2cccc[n+]2C1([2H])[2H],outcome,[1],inactive
same,outcome,[2],inactive
same,outcome,[3],inactive
same,outcome,[4],inactive
same,outcome,[5],inactive
same,outcome,[6],inactive
same,outcome,[7],inactive
same,outcome,[8],inactive
same,outcome,[9],inactive
CNC(=O)Oc1ccccc1OC(C)C,outcome,[1],inactive
same,outcome,[2],inactive
same,outcome,[3],inactive
same,outcome,[4],inactive
same,outcome,[5],inactive
same,outcome,[6],inactive
same,outcome,[7],inactive
same,outcome,[8],inactive
same,outcome,[9],inactive
N#CN,outcome,[1],inactive
same,outcome,[2],inactive
same,outcome,[3],inactive
same,outcome,[4],inactive
same,outcome,[5],inactive
same,outcome,[6],inactive
same,outcome,[7],inactive
same,outcome,[8],inactive
same,outcome,[9],inactive
CCOC1Oc2ccc(OS(C)(=O)=O)cc2C1(C)C (stereo unspecified),outcome,[1],inactive
same,outcome,[2],inactive
same,outcome,[3],inactive
same,outcome,[4],inactive
same,outcome,[5],inactive
same,outcome,[6],inactive
same,outcome,[7],inactive
same,AC50,[8],18.4 µM (active)
same,outcome,[9],inactive
CCOCN(C(=O)CCl)c1c(C)cccc1CC,AC50,[1],31.2 µM (active)
same,outcome,[2],inactive
same,AC50,[3],23.9 µM (active)
same,outcome,[4],inactive
same,AC50,[5],20 µM (active)
same,AC50,[6],27 µM (active)
same,outcome,[7],inactive
same,AC50,[8],11.8 µM (active)
same,AC50,[9],36 µM (active)
